We go through seven sequences from publication PMC4081100, “A DNA-binding-site landscape and regulatory network analysis for NAC transcription factors in Arabidopsis thaliana”.

Common to all, as to experiment: universal protein binding microarray (PBM); transcription factors of Arabidopsis thaliana; high values mean tight binding
The target of one experiment is T1, GST-ANAC092(1-176) (Arabidopsis thaliana, UniProt Q9FKA0 1-176).
T1 sequence: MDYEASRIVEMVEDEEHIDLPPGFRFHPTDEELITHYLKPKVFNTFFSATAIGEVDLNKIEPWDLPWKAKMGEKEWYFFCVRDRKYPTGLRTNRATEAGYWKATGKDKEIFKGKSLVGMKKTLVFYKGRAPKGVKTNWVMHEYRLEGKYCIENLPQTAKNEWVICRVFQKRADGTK
To be noted: protein: recombinant; tags: GST; chain copies: 2; dsDNA, one strand shown. A digest of the protocol: (§1)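 Binding is expressed as the normalised enrichment score (E-score). Proteins carrying a GST tag, whether NAC-domain, full-length or DNA-binding-domain forms, were induced in cells, and zinc acetate was added for zinc-finger proteins. After purification on glutathione–Sepharose 4B and quantification by A280 or anti-GST western blot, each was applied in duplicate at 200 to 500 nM final to custom all-10-mer Agilent 4 × 180K arrays made double-stranded by primer extension. Gapped and ungapped 8-mers were scored.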

In the next experiment the target is T2, GST-ANAC019 NAC domain (Arabidopsis thaliana, UniProt Q9C932 14-162).
T2 sequence: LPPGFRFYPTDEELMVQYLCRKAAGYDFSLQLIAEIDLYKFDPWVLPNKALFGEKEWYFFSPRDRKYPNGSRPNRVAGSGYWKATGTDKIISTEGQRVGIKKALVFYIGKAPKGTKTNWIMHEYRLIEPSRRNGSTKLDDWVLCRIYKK
The conditions noted are these: protein: recombinant; tags: GST; chain copies: 2; dsDNA, one strand shown. A digest of the protocol: as §1

The target in the next experiment is T3, GST-ANAC055(1-171) (Arabidopsis thaliana, UniProt Q9LDY8 1-171).
T3 sequence: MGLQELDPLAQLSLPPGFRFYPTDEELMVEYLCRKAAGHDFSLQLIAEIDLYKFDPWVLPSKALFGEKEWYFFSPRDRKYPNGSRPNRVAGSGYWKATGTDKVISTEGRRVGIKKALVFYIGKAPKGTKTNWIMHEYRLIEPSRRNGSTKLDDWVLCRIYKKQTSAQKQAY
To be noted: protein: recombinant; tags: GST; chain copies: 2; dsDNA, one strand shown. A digest of the protocol:
as §1

Another experiment deals with T4, GST-ATAF1 NAC domain (Arabidopsis thaliana, UniProt Q39013 7-158).
T4 sequence: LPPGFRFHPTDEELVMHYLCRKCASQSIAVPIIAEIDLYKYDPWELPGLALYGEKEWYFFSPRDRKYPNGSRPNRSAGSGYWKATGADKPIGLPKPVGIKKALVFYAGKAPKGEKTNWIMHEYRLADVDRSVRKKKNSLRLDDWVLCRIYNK
The conditions noted are these: protein: recombinant; tags: GST; chain copies: 2; dsDNA, one strand shown. A digest of the protocol:
as §1

The target of experiment [1] is T5, GST-ANAC092(1-285) full length (Arabidopsis thaliana, UniProt Q9FKA0 1-285).
T5 sequence: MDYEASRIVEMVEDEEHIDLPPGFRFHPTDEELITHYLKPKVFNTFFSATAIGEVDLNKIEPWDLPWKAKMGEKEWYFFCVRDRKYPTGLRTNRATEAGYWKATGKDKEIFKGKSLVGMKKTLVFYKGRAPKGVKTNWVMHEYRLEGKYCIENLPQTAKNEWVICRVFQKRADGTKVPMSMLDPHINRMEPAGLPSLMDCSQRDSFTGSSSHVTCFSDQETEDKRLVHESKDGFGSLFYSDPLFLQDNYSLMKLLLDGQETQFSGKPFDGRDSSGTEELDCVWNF
The conditions noted are these: protein: recombinant; tags: GST; chain copies: 2; dsDNA, one strand shown. The method in brief:
as §1

The next experiment has as its target T6, GST-NAP(1-166) (Arabidopsis thaliana, UniProt O49255 1-166).
T6 sequence: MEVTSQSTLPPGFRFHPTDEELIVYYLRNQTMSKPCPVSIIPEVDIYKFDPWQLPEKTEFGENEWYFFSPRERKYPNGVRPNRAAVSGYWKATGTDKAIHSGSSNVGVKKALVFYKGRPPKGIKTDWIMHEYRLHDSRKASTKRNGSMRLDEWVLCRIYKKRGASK
The conditions noted are these: protein: recombinant; tags: GST; chain copies: 2; dsDNA, one strand shown. A digest of the protocol: as §1

For another experiment, the target named is T7, GST-NST2(1-184) (Arabidopsis thaliana, UniProt Q9M274 1-184).
T7 sequence: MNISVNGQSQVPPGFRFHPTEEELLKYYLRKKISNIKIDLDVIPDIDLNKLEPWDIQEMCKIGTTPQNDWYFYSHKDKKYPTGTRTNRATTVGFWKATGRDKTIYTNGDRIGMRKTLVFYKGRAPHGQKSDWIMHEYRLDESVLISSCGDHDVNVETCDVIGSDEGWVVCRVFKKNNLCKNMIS
To be noted: protein: recombinant; tags: GST; chain copies: 2; dsDNA, one strand shown. A digest of the protocol: as §1

The target of another experiment is T8, GST-NTL8 NAC domain (Arabidopsis thaliana, UniProt Q9XIN7 14-156).
T8 sequence: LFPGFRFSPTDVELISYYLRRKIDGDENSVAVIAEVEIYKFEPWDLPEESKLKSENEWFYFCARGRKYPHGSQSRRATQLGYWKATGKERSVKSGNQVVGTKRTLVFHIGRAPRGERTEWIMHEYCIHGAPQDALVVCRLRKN
The conditions noted are these: protein: recombinant; tags: GST; chain copies: 2; dsDNA, one strand shown. A digest of the protocol:
as §1

For a further experiment, the target named is T9, GST-SND1(1-203) (Arabidopsis thaliana, UniProt Q9LPI7 1-203).
T9 sequence: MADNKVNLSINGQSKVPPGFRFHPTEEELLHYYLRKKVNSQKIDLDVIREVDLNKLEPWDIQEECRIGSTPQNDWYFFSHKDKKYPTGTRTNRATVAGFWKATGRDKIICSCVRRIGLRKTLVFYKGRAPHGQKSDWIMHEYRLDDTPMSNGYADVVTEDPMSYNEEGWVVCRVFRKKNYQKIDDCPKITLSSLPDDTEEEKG
The conditions noted are these: protein: recombinant; tags: GST; chain copies: 2; dsDNA, one strand shown. A digest of the protocol: as §1

For a further experiment, the target named is T10, GST-VND3 NAC domain (Arabidopsis thaliana, UniProt Q9FH59 12-162).
T10 sequence: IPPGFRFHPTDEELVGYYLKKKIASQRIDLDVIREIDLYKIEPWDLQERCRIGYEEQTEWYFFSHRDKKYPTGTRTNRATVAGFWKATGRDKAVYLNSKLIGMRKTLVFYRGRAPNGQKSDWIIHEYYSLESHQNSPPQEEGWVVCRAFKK
The conditions noted are these: protein: recombinant; tags: GST; chain copies: 2; dsDNA, one strand shown. A digest of the protocol:
as §1

In the next experiment the target is T11, GST-VND7 NAC domain (Arabidopsis thaliana, UniProt Q9C8W9 9-158).
T11 sequence: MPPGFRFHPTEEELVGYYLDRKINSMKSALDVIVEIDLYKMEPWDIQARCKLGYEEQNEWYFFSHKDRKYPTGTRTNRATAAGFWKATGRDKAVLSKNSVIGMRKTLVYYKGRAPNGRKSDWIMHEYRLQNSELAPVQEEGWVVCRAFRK
To be noted: protein: recombinant; tags: GST; chain copies: 2; dsDNA, one strand shown. The method in brief: as §1

A further experiment deals with GST-NTL6(1-168) (Arabidopsis thaliana, UniProt Q9SCK6 1-168). To be noted: protein: recombinant; tags: GST; chain copies: 2; dsDNA, one strand shown. A digest of the protocol: as §1
Another experiment has as its target GST-WRKY1(266-371) (Arabidopsis thaliana, UniProt Q9SI37 266-371). The conditions noted are these: protein: recombinant; tags: GST; dsDNA, one strand shown. The method in brief:
as §1

Chain of GST-WRKY1(266-371) (Q9SI37 266-371): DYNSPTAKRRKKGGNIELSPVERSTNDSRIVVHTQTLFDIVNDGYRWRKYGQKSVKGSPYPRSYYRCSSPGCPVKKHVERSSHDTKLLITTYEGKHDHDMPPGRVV
Chain of GST-NTL6(1-168) (Q9SCK6 1-168): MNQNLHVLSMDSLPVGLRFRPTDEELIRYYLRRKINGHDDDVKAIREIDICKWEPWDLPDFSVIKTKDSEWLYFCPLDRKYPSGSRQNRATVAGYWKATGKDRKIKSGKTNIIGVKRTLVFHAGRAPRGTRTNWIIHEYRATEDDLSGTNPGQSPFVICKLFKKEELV

In the case of GCACGGAA, the binding signal in the experiment with GST-ANAC092(1-176) is 0.388 E-score; with GST-ANAC019 NAC domain, 0.472 E-score; in the experiment with GST-ANAC055(1-171) it was 0.457 E-score; with GST-ATAF1 NAC domain, 0.357 E-score; in experiment [1], 0.413 E-score; with GST-NAP(1-166), 0.437 E-score. Besides, the binding signal with GST-NST2(1-184) came to 0.2 E-score; in the experiment with GST-NTL8 NAC domain it was 0.193 E-score; in the experiment with GST-SND1(1-203) it was 0.156 E-score; in the experiment with GST-VND3 NAC domain, 0.402 E-score; in the experiment with GST-VND7 NAC domain, 0.453 E-score.
Regarding ATTACGCA, the binding signal was 0.35 E-score with GST-ANAC092(1-176); 0.168 E-score with GST-ANAC019 NAC domain; 0.276 E-score with GST-ANAC055(1-171); 0.206 E-score with GST-ATAF1 NAC domain; 0.37 E-score in experiment [1]; 0.282 E-score with GST-NAP(1-166). Besides, the binding signal in the experiment with GST-NST2(1-184) was determined as 0.292 E-score; in the experiment with GST-SND1(1-203), 0.431 E-score; in the experiment with GST-VND3 NAC domain, 0.265 E-score; with GST-VND7 NAC domain, 0.253 E-score.
Take CACGGCAC: the binding signal with GST-ANAC092(1-176) was determined as 0.462 E-score; with GST-ANAC019 NAC domain, 0.484 E-score; in the experiment with GST-ANAC055(1-171) it was 0.484 E-score; in the experiment with GST-ATAF1 NAC domain, 0.432 E-score; in experiment [1] it was 0.474 E-score; with GST-NAP(1-166), 0.478 E-score. Moreover, the binding signal with GST-NST2(1-184) was found to be 0.292 E-score; with GST-SND1(1-203), 0.203 E-score; with GST-VND3 NAC domain, 0.458 E-score; with GST-VND7 NAC domain it was 0.485 E-score.
For the sequence AACACGTT, the binding signal came to 0.375 E-score with GST-ANAC092(1-176); 0.262 E-score with GST-ANAC019 NAC domain; 0.284 E-score with GST-ANAC055(1-171); 0.228 E-score with GST-ATAF1 NAC domain; 0.426 E-score in experiment [1]; 0.259 E-score with GST-NAP(1-166). The binding signal in the experiment with GST-NST2(1-184) stood at 0.222 E-score; with GST-NTL8 NAC domain, 0.132 E-score; with GST-SND1(1-203) it was 0.202 E-score; in the experiment with GST-VND3 NAC domain, 0.281 E-score; in the experiment with GST-VND7 NAC domain, 0.203 E-score.
With TACACGTA, the binding signal with GST-ANAC092(1-176) came to 0.382 E-score; with GST-ANAC019 NAC domain, 0.286 E-score; with GST-ANAC055(1-171), 0.361 E-score; with GST-ATAF1 NAC domain, 0.322 E-score; in [1], 0.411 E-score; with GST-NAP(1-166) it was 0.386 E-score. Also, the binding signal in the experiment with GST-NST2(1-184) is 0.198 E-score; with GST-SND1(1-203), 0.251 E-score; with GST-VND3 NAC domain, 0.375 E-score; with GST-VND7 NAC domain it was 0.406 E-score.
On to AATTACGC, for which the binding signal with GST-ANAC092(1-176) came to 0.17 E-score; in the experiment with GST-ANAC055(1-171) it was 0.155 E-score; with GST-ATAF1 NAC domain it was 0.18 E-score; in experiment [1], 0.243 E-score; in the experiment with GST-NAP(1-166), 0.144 E-score; in the experiment with GST-NST2(1-184), 0.199 E-score. For the same sequence, the binding signal with GST-SND1(1-203) was 0.428 E-score; with GST-VND3 NAC domain it was 0.119 E-score; with GST-VND7 NAC domain, 0.13 E-score.
Take AGTCAAAC: the binding signal with GST-NTL6(1-168) worked out at 0.0896 E-score; with GST-ANAC019 NAC domain, 0.0687 E-score; with GST-ANAC055(1-171), 0.103 E-score; in the experiment with GST-ATAF1 NAC domain it was 0.109 E-score; with GST-NAP(1-166), 0.0582 E-score; with GST-NST2(1-184) it was 0.0701 E-score. The binding signal with GST-NTL8 NAC domain amounted to 0.07 E-score; with GST-SND1(1-203) it was 0.126 E-score; with GST-VND3 NAC domain, 0.103 E-score; in the experiment with GST-WRKY1(266-371) it was 0.491 E-score.
